PubChem BioAssay (NCATS)
Values joined by “and” are separate entries in the source; they are usually repeats but may differ in a detail not shown here. Equal entries are not always repeated. Results filed as inconclusive are left out. A call without a number means that no potency is given here. Values without a mark were called inactive. Active and inactive are the calls of the source. Calls follow the shape of the dose curve; as a rule, active = well fitted cell-killing curve with a large enough effect; inconclusive = small, poorly fitted or top-dose-only effect, or effect the other way; inactive = no such curve, though single readings can be large or run the other way.

Key:
[1] = Viability qHTS for spleen associated tyrosine kinase inhibitor (SYKi) naive MV4-11 cells (AID 1963823); also: nearly all actives have a fitted effect of over 40% in size
Procedure, shortened: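 SYK inhibitor-naive MV4-11 cells, 500 per well, exposed to compounds for 72 hr at 37 C, 5% CO2. Viability read as CellTiter-Glo luminescence after 10 min at room temperature.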

[2] = Viability qHTS for spleen associated tyrosine kinase inhibitor (SYKi) drug resistant MV4-11 cells (AID 1963824); also: nearly all actives have a fitted effect of over 35% in size
Procedure, shortened: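 CellTiter-Glo luminescence, read 10 min after reagent addition, reports viability after a 72 hr compound exposure. Cells are an MV4-11 line made resistant to SYK inhibition, seeded at 500 per well onto compound-containing plates.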
Potency is read from the fitted curve at half-maximal effect.

Compound | Potency [1] | Potency [2] | viability (% of control) [1] | viability, % of control [2]
Cc1cn([C@H]2C[C@H](O)[C@@H](CO)O2)c(=O)nc1N | inactive | inactive |  | 
CC(C)(C)[C@H](NC(=O)c1ccc(N)c(Cl)c1)C(=O)N1CCC[C@H]1C(=O)N[C@H](C#N)CC(=O)O | inactive | inactive |  | 
COC12CC3C(C(C)C1=CC(=O)O2)C(O)C(OC(C)=O)C1C(C)(C)C(OC(C)=O)CCC31C (centres undefined) | inactive | inactive |  | 
Nc1ccc(-n2nc(C(F)(F)F)cc2C(F)(F)F)cc1 | inactive | inactive |  | 
O=C(C(c1ccccc1)c1ccccc1)N1CCN(CC(O)COc2cccc3ncccc23)CC1 (centres undefined) | 20.9 µM (active) | 10.3 µM (active) and 11.8 µM (active) |  | 
OC[C@H]1O[C@@H](OCCc2ccccc2)[C@H](O[C@@H]2OC[C@](O)(CO)[C@H]2O)[C@@H](O)[C@@H]1O | inactive | inactive |  | 
CC(C)=CCC/C(C)=C/Cc1ccc(O)c(C2OC(=O)c3cc(C(=O)O)cc(O)c32)c1O (centres undefined) | inactive | inactive |  | 
C[C@@H]1CC[C@@]2(OC1)O[C@H]1C[C@H]3[C@@H]4CC=C5C[C@@H](O)CC[C@]5(C)[C@H]4CC[C@]3(C)[C@H]1[C@@H]2C | inactive | inactive |  | 
OC[C@H]1O[C@@H](Oc2ccccc2)[C@H](O)[C@@H](O)[C@@H]1O | inactive | inactive |  | 
CC(=O)/C=C/[C@H]1[C@](C)(O)[C@@H](O)[C@H](OC(C)=O)C2C(C)(C)CCC[C@@]21C (some centres undefined) | inactive | inactive |  | 
CC[C@H](C)/C=C(C)/C=C/C1=CC2=C(Cl)C(=O)[C@](C)(O)[C@H](OC(C)=O)[C@H]2CO1 | 12.8 µM (active) | 7.18 µM (active) |  | 
CC1(C)CC[C@]2(C(=O)O[C@@H]3O[C@H](CO)[C@@H](O)[C@H](O)[C@H]3O)CC[C@]3(C)C(=CCC4[C@@]5(C)CC[C@H](O[C@H]6O[C@H](CO)[C@@H](O)[C@H](O[C@@H]7O[C@H](CO)[C@@H](O)[C@H](O)[C@H]7O)[C@H]6O)C(C)(C)C5CC[C@]43C)[C@@H]2C1 (some centres undefined) |  |  | 84% [at 9.25 µM] | 95.6% [at 9.25 µM]
Cc1cc2c(N3CCCC3)nc(N3CCCC3)nc2n1C | 8.2 µM (active) | 7.31 µM (active) |  | 
O=C(/C=C/c1ccc2ccccc2n1)c1ccncc1 | 1.46 µM (active) | 1.64 µM (active) |  | 
CC1=C2C[C@H]3O[C@@]3(C)CCC3O[C@@]3(C)C[C@@]2(O)OC1=O (some centres undefined) | inactive | inactive |  | 
Cc1cnc(NC(=O)Nc2cc(Br)c(C)cc2OCC2CNCCO2)cn1 (centres undefined) | 0.731 µM (active) | 0.82 µM (active) |  | 

Compound | Potency [1] | Potency [2] | viability (% of control) [1] | viability, % of control [2]
CCC(C)C1NC(=O)C2CCCN2C(=O)C(C(C)C)NC(=O)c2ccccc2NC(=O)C(Cc2ccc(O)cc2)NC(=O)C(C)NC(=O)C(C(C)O)NC1=O (centres undefined) | inactive | inactive |  | 
COC(=O)[C@]12C(=O)C(C)=C(O)[C@@]1(C)C(C)=CC1[C@@]34CC[C@@H](OC(C)=O)C(C)(C)C3[C@H](C[C@]12C)OC4=O (some centres undefined) | inactive | inactive |  | 
CC1(C)CC[C@]2(C(=O)OC3OC(CO)C(O)C(O)C3O)CC[C@]3(C)C(=CCC4[C@@]5(C)CC[C@H](OC6OC(C(=O)O)C(O)C(O)C6O)C(CO)(CO)C5CC[C@]43C)[C@@H]2C1 (some centres undefined) | 0.693 µM (active) | 0.438 µM (active) |  | 
CC1CCC23COC(=O)C2=CC(O)CC3C1(C)CCC1=CC(O)OC1=O (centres undefined) | inactive | inactive |  | 
CCOc1ccc(-c2cc(NC(=O)c3c(F)cccc3F)c(C(=O)O)s2)cc1 | inactive | inactive |  | 
c1ccc(-c2cnn3cc(-c4ccc(OCCN5CCOCC5)cc4)cnc23)cc1 | 0.0184 µM (active) | 0.058 µM (active) |  | 
CC1=CC(=O)CC(C)(C)[C@H]1/C=C/C(CO)O[C@@H]1O[C@H](CO)[C@@H](O)[C@H](O)[C@H]1O (some centres undefined) | inactive | inactive |  | 
Cc1ccc(C)c(S(=O)(=O)n2cnc3ccccc32)c1 | inactive | inactive |  | 
C[C@@H]1CN(Cc2ncccn2)C[C@H]1c1nc2c(cnn2C2CCOCC2)c(=O)[nH]1 | inactive | inactive |  | 
CCc1nn(CCO)c(CC)c1Oc1cc(C#N)cc(C#N)c1 | inactive | inactive |  | 
CCC(C)CNCC(=O)N1CCC2SC=CC2C1COc1cccc(C)c1 (centres undefined) | 11.6 µM (active) | 10.3 µM (active) |  | 
CC1=C2CC3C(CCC3(C)O)C(C)(O)CC2OC1=O (centres undefined) | inactive | inactive |  | 
Cc1occc(=O)c1O[C@@H]1O[C@H](CO)[C@@H](O)[C@H](O)[C@H]1O | inactive | inactive |  | 
CNCC[C@H](Oc1cccc2ccccc12)c1cccs1 | 18.8 µM (active) | 26.6 µM (active) |  | 
C=C1/C(=C/C=C2\CCC[C@]3(C)[C@@H]([C@H](C)/C=C/[C@H](O)C4CC4)CC[C@@H]23)C[C@@H](O)C[C@@H]1O | 0.0326 µM (active) | 0.731 µM (active) |  | 
CN(C)c1cc2c(Nc3ccc4c(cnn4Cc4ccccc4)c3)ncnc2cn1 | 8.2 µM (active) | 9.2 µM (active) |  | 
